# Data reported in ChEMBL document CHEMBL1201862, “PubChem BioAssay data set” (2004).
# In all, about 400,000 compounds went through this assay and about 2,100 (0.53%) were called active. Roughly 14% stayed inconclusive and do not appear here. How the calls were made is not given here. The entries come from a sample that favours actives as a whole.
# Biological target: Ataxin-2 (Homo sapiens) (UniProt Q99700)
# Assay: qHTS for Inhibitors of ATXN expression.
# Type: functional
# Ataxin-2 (Homo sapiens), sequence (Q99700 whole entry): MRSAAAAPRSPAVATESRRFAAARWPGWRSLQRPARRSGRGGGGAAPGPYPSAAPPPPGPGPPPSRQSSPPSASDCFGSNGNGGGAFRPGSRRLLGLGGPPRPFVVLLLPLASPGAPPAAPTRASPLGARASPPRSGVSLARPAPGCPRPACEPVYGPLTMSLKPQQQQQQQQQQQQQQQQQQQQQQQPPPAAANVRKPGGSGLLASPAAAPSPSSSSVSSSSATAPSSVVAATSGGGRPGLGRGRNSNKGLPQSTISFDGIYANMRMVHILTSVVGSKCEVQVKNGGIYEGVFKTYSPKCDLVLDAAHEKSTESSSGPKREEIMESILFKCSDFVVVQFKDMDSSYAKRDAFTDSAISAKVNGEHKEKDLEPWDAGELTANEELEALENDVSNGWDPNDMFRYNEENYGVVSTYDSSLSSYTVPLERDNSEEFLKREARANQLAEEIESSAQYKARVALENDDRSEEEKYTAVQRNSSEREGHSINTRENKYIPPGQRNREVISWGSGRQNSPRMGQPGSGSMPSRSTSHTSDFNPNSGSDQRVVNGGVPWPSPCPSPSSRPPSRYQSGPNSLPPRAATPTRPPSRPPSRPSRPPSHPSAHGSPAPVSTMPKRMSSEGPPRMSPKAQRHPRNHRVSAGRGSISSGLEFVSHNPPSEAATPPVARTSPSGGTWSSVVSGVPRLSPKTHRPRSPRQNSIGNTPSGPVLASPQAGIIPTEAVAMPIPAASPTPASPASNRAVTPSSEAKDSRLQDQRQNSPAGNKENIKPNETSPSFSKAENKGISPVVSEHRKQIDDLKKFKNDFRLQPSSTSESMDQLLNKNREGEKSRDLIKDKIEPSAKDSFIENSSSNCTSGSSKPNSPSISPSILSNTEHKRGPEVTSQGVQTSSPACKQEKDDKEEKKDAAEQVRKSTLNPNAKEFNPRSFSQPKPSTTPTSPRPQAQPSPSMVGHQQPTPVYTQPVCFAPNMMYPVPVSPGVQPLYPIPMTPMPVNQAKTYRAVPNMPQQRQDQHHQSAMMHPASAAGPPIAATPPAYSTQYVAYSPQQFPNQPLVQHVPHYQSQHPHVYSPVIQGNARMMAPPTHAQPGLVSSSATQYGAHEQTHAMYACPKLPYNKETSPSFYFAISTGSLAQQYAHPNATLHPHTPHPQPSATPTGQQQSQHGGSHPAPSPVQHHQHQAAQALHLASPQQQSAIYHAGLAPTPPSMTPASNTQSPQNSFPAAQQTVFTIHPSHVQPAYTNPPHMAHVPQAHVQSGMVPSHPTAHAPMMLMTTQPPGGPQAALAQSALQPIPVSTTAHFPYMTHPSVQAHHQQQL
row,SMILES,Potency
1,C[C@@H]1C(c2cccc(Cl)c2)=NN(c2ccccc2)[C@H]1C(=O)N1CCOC1=O,inactive
2,C/C(=N\Nc1ncc(Cl)cc1Cl)c1ccccn1,inactive
3,CCCc1cc(C(=O)Cc2nc3ccccc3s2)c(O)cc1O,inactive
4,COc1ccc(Cl)cc1NC(=O)CCS(=O)(=O)c1cccc2nonc12,inactive
5,Nc1ccc2c(c1)C/C(=C/c1ccco1)C2=O,inactive
6,CCN(CC)C(=O)[C@H]1CC(CC(=O)NCc2cccc(C(F)(F)F)c2)C(=O)N2CCc3c([nH]c4ccccc34)[C@]12C (stereo partly specified),22.4 µM (active)
7,O=C(NCCC1=CCCCC1)C1CCC(CNc2nc(S)nc3ccccc23)CC1 (stereo unspecified),23.8 µM (active)
8,C/N=c1\scc(-c2ccc(OC)cc2)n1/N=C(\C)c1cccnc1,inactive
9,CCCn1nc(-c2ccccc2)c2nc3ccccc3nc21,inactive
10,C=CC[C@H](CC(=O)N(CCO)Cc1ccccc1)C(=O)N[C@@H](COC(=O)[C@@H](CC=C)CC(=O)OC(C)(C)C)Cc1c[nH]c2ccccc12,25.1 µM (active)
11,c1ccc(N2N=C(c3cccs3)CC2c2ccco2)cc1 (stereo unspecified),inactive
12,CCOC(=O)C1=NN(C(=O)c2ccccc2)C(O)(c2ccc(C)cc2)C1 (stereo unspecified),inactive
13,CCCCCC(=O)N1C[C@@H](n2cc(COC(=O)c3ccccc3)nn2)[C@H](O)C[C@@H]1c1ccc(Cl)cc1,31.6 µM (active)
14,Cc1nc(Cl)c(C(=O)NCc2ccccc2)c(C)c1Cl,inactive
15,CN1CCN(C(=O)CCN2C(=O)/C(=C\c3ccc(F)cc3)SC2=S)CC1,39.8 µM (active)
16,O=C(OCc1ccccc1)c1ccc(NCc2cc(O)ccc2O)cc1,8.91 µM (active)
17,Cc1cc(C(=O)COC(=O)[C@H](C)NC(=O)c2ccco2)c(C)n1Cc1ccco1,inactive
18,CCN(CC)c1ccc(N)cc1,31.6 µM (active)
19,O=C1C=CC(c2c[nH]c3ccccc23)CC1 (stereo unspecified),35.5 µM (active)
20,CC(C)CC(NC(=O)OCc1ccccc1)C(=O)NC(Cc1ccccc1)C(=O)CCl (stereo unspecified),9.47 µM (active)
21,CSCCC(NC(=O)COc1ccccc1)C(=O)NCCOc1ccccc1 (stereo unspecified),inactive
22,CCOCCCn1/c(=N/C(C)=O)c(C(=O)OCC)cc2c(=O)n3ccccc3nc21,inactive
23,COC(c1ccccc1)c1nnc(CCC(=O)NCCc2ccc(Cl)cc2)o1 (stereo unspecified),inactive
24,CC(=O)Nc1nc2n(n1)C(c1ccc(F)cc1)C=C(c1ccc(Cl)cc1)N2 (stereo unspecified),inactive
25,O=C/C(=N\Nc1ccccc1)C(=O)c1ccc(Cl)cc1,9.47 µM (active)
26,Cc1ccc(-c2nc3ccccc3c(=O)o2)cc1,inactive

row,SMILES,Potency
1,CN(C)c1ccc(/C=N/N=C2/SC(CC(=O)O)C(=O)N2c2ccc(O)cc2)cc1 (stereo unspecified),inactive
2,O=C(Nc1ccc(S(=O)(=O)Nc2ccccn2)cc1)c1cccc(Cl)c1,inactive
3,Cc1cccc(/N=c2\oc3cc(O)ccc3cc2C(N)=O)c1,inactive
4,C=Cc1ccc(Cn2c(C(=O)O)c(CNC3CCCC3)c3ccc(C)cc32)cc1,44.7 µM (active)
5,CC(Sc1nnc(-c2cccnc2)o1)C(=O)NC1CCCCC1 (stereo unspecified),inactive
6,Cc1ccc(CN2CCC(CNC(=O)Nc3ccc(Cl)cc3)C2)cc1 (stereo unspecified),39.8 µM (active)
7,CC(C)=CC(=O)Nc1cccc(S(=O)(=O)NC2=NCCCCC2)c1,inactive
8,CCOC(=O)c1sc(-c2ccc(Cl)cc2Cl)nc1O,inactive
9,O=C(OCC1OC(n2cc(Br)c(=O)[nH]c2=O)C(Br)C1O)c1ccccc1 (stereo unspecified),inactive
10,CCCCNC(=O)CN1C(=O)c2cccc(N)c2C1=O,inactive
11,CCOc1ccc(/C=N/NC(=O)Cc2cccs2)cc1,inactive
12,CCc1ccc2c(CN3CCc4cc(OC)c(OC)cc4C3)cc(=O)oc2c1,inactive
13,CCCNC(=O)Cn1c(=O)/c(=C\c2ccc(-c3ccc([N+](=O)[O-])cc3)o2)s/c1=C\C(=O)C(C)(C)C,inactive
14,Cc1ccc(C(=O)C2=C(O)C(=O)N(Cc3cccnc3)C2c2ccc(Cl)cc2)o1 (stereo unspecified),inactive
15,Nc1cccc2c1C(=O)N(C(=O)c1ccc(S(=O)(=O)N3CCCCCC3)cc1)C2=O,inactive
16,CCSc1ccc(-c2nn(-c3ccccc3)cc2/C=C(/C#N)C(=O)NC)cc1,inactive
17,COc1ccc(-c2cc(C(=O)OCC(=O)Nc3cc(C)on3)c3ccccc3n2)cc1OC,inactive
18,COc1ccccc1NC(=O)N(C)C[C@@H]1OCc2ccccc2-c2c(n(C)c3ccccc23)C(=O)N([C@H](C)CO)C[C@@H]1C,35.5 µM (active)
19,COC(=O)C1=C(C)N(Cc2ccccc2)C(NCCc2c[nH]c3ccccc23)=N[C@H]1c1cccc(C(F)(F)F)c1,25.1 µM (active)
20,O=C(Nc1ccc(N2CCOCC2)c(S(=O)(=O)Nc2cc(Cl)ccc2Cl)c1)c1cccnc1,inactive
21,O=C(c1ccccc1)c1ccccc1N1C(=O)C=CC1=O,23.8 µM (active)
22,N#Cc1ccccc1NC(=O)CSc1nc(-c2ccccc2)cc(C(F)(F)F)c1C#N,inactive
23,CC(CCc1ccccc1)NCC(O)c1cccc([N+](=O)[O-])c1 (stereo unspecified),inactive
24,Cn1c(=O)c2c(nc(Oc3cccc(Br)c3)n2C)n(C)c1=O,inactive
25,CC(C)C(C)NC(=O)CSc1nnc(-c2c[nH]c3ccccc23)o1 (stereo unspecified),inactive
26,Cn1c(-c2ccc(C#N)cc2)c(C#Cc2ccccc2)c2ccccc21,inactive

row,SMILES,Potency
1,NC(c1ccccc1)c1csc(NC(=O)Nc2ccc(OC(F)(F)F)cc2)n1 (stereo unspecified),39.8 µM (active)
2,CCc1nonc1NC(=O)COc1cc(C)c(Cl)c(C)c1,inactive
3,c1ccc(-c2cc(-c3ccc(N4CCOCC4)cc3)nc3ccccc23)cc1,inactive
4,COc1ccc(C(=O)/C=C/c2ccc(O)cc2)c(O)c1CC=C(C)C,39.8 µM (active)
5,CN(CC(=O)Nc1cccc(Cl)c1)S(=O)(=O)c1ccc2[nH]c3c(c2c1)CCCC3,39.8 µM (active)
6,CC(=O)Nc1nn(CC(C)C)c2nc3ccc(C)cc3cc12,inactive
7,Cc1ccc(-c2nn3c(C)nnc3s2)cc1NC(=O)c1ccc(-c2ccc(Cl)cc2Cl)o1,8.91 µM (active)
8,Cc1cccc(-c2nnc(SCc3cc(=O)c4c(C)cc(C)cc4[nH]3)[nH]2)c1,39.8 µM (active)
9,Cc1ccc2cc(C#N)c(NCc3ccccc3)nc2c1,inactive
10,O=[N+]([O-])c1cc(S(=O)(=O)N2CCCCCC2)ccc1F,35.5 µM (active)
11,O=C1c2ccccc2C(=O)c2[nH]c(O)nc21,25.1 µM (active)
12,CCN(CC)CCCNC(=O)CSc1nc(C)cc(C)n1,inactive
13,Oc1nc(C(Cl)Cl)nc2sc3c(c12)CCN(Cc1ccccc1)C3,inactive
14,CC1=[N+](C)c2c(ccc3cccnc23)C1(C)C,inactive
15,N=c1c(C(=O)NCC2CCCO2)cc2c(=O)n3ccccc3nc2n1Cc1cccnc1 (stereo unspecified),inactive
16,COc1ccccc1N(CC(=O)NC1CCCC1)C(=O)CCC(=O)Nc1ccccn1,inactive
17,CC(C)(C)NC(=O)CSc1nnc(NC(=O)CCc2ccccc2)s1,inactive
18,O=C(c1nnsc1S(=O)(=O)c1ccc(Cl)cc1)N1CCOCC1,26.7 µM (active)
19,COc1ccccc1CCn1cnc(Cc2ccccc2)c1C(C)C,39.8 µM (active)
20,CCCCN(CCCC)C(=O)C[n+]1cccc(/C=N/O)c1,inactive
21,Nc1c(C(=O)NCCN2CCOCC2)c2nc3ccccc3nc2n1-c1ccccc1,inactive
22,O=C(CCN1C(=O)/C(=C\c2ccc(F)cc2)SC1=S)Nc1ccccc1,inactive
23,Cc1cc(=O)oc2cc(NS(=O)(=O)c3ccc(F)cc3)ccc12,inactive
24,CCOC(=O)C1CCN(Cc2ccc3ccccc3c2)CC1,inactive
25,CCC(c1ccc(O)c(O)c1)C(CC)c1ccc(O)c(O)c1 (stereo unspecified),31.6 µM (active)
26,CCCn1nnc(NC(=S)NC(=O)c2ccccc2OC)n1,inactive

row,SMILES,Potency
1,CN(Cc1ccccc1OCCO)CC1CCCN(CCc2ccc(Cl)cc2)C1 (stereo unspecified),inactive
2,Cc1c(NC(=O)Nc2ccc(Cl)c(Cl)c2)sc(=S)n1C,39.8 µM (active)
3,S=C1SCN(Cc2cccnc2)CN1Cc1cccnc1,13.4 µM (active)
4,CCCCN(C)CCCNC(=O)C1CCN(c2nc3ccc(CC)cc3s2)CC1,28.2 µM (active)
5,COc1ccc(CN(C)CC(O)COc2ccc(-c3ccccc3)cc2)cc1OC (stereo unspecified),11.2 µM (active)
6,COc1cccc(CN=C(S)Nc2cc(C)ccc2C)c1,inactive
7,O=c1[nH][nH]c(=O)c2c(NS(=O)(=O)c3ccccc3)cccc12,inactive
8,CCc1cc2c(CN3CCN(Cc4ccccc4)CC3)cc(=O)oc2cc1O,inactive
9,O=[N+]([O-])c1ccc(N/N=C/c2ccc(OCc3cccc4ccccc34)cc2)nc1,inactive
10,Cc1ccnc(NC(=O)c2ccccc2NC(=O)c2ccc(Cl)cc2Cl)c1,inactive
11,CCN(CC)CCn1c(=N)n(CC(=O)c2ccc(Br)s2)c2ccccc21,inactive
12,COc1ccc(C(=O)N2C(=O)c3ccc(N)cc3C2=O)cc1,inactive
13,CCCOc1ccc(C(=O)c2ccccc2C(=O)OC2CCOC2=O)cc1OCCC (stereo unspecified),39.8 µM (active)
14,Oc1nncc2c3ccccc3n(Cc3cccc(Cl)c3)c12,inactive
15,O=C(c1ccco1)N1CCN(Cc2cc(=O)oc3cc(O)ccc23)CC1,inactive
16,CN(Cc1ccsc1)C(=O)CCc1nnc(CCCc2ccccc2)o1,inactive
17,CC1(C)Cc2c(sc3nc(SCC(=O)O)nc(N)c23)CO1,inactive
18,COc1ccccc1[C@@H]1C(c2ccc(F)cc2)=NN(c2ccccc2)[C@H]1C(=O)N1CCOC1=O,inactive
19,CC/N=c1\scc(C)n1/N=C/c1cc(Br)c(O)c(OC)c1,inactive
20,Cc1ccc(NC(=O)C2CCN(C(=O)c3ccco3)CC2)cc1,inactive
21,Cc1cccc(NC(=O)C(C)Oc2ccc(C)nc2[N+](=O)[O-])c1 (stereo unspecified),inactive
22,COc1cc(OC)nc(C(NC(=O)C2CCN(Cc3c[nH]c4ccccc34)CC2)c2ccc(Cl)cc2)n1 (stereo unspecified),35.5 µM (active)
23,COc1cccc(NC(=O)CN(C)C(=O)[C@@H]2CCCN2C(=O)c2cccs2)c1,inactive
